Results reported in the supplement of paper PMC4466236.
Over roughly 33,000 sequences, “E-score (dimensionless, -0.5 to 0.5)” has its median near -0.058; the highest 2% begin near 0.35. Only a selection was taken, and the highest values are over-represented in it overall.

test system: MvaT; test: PBM 8-mer E-score (mean of HK and ME arrays) (E-score (dimensionless, -0.5 to 0.5)); higher = stronger relative binding preference
Method: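 Protein binding microarray: GST-tagged full-length MvaT (P. aeruginosa PAO1) bound to two universal double-stranded 60-mer arrays (ME and HK), each with a constant 25-mer primer and a variable 35-mer region covering all 8-mers. The 8-mer E-score (rank-based, range -0.5 to 0.5, >0.45 = specific binding) is the mean of the two arrays.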

Sequence | PBM 8-mer E-score
CTAGGCCA | -0.211
ATAAAAAC | 0.274
TAAGCCTA | -0.0915
GATAAGGA | -0.0851
CTACGATC | 0.0594
CGCTATTA | 0.18
TTGGAAAA | 0.114
TTCATAAA | 0.238
ACGCAGGC | -0.282
AATTAGTC | 0.282
AACTTTAA | 0.385
TAATTCTA | 0.278
ATAAATTC | 0.309
GGAATTAA | 0.347
GCTATACA | 0.135
AAGATATG | 0.136
GAAGTTCA | 0.16
AATAAATT | 0.436
AAATTAAA | 0.399
GATAATAC | 0.301
CTTATTCA | 0.194
GACTTTGC | 0.127
ACCTAAGA | -0.0551
TATTAAAA | 0.41
AACTATAT | 0.349

Sequence | PBM 8-mer E-score
AAGTTAGA | 0.302
ATAACTAC | 0.272
AATATTGA | 0.327
AAGTAATT | 0.392
GTTTAAGA | 0.246
ACATAAAT | 0.301
TATAATGA | 0.373
TAAATTTA | 0.414
CCGACTAG | -0.0959
AAATATGT | 0.348
GGGACAGA | -0.12
CGTAATAA | 0.398
CACATAAC | 0.209
AACGCCAG | -0.15
GACAAATA | 0.297
GCTATAAA | 0.217
CGTTATTC | 0.24
TAAACTGA | 0.205
CCACCGTC | -0.258
ATTTAAAT | 0.474
GTTGGCCA | -0.0756
GATAAAAA | 0.273
CGTGGATA | 0.112
CAGGCAGG | -0.314
CGTGTCCA | -0.105

Sequence | PBM 8-mer E-score
AGTGTCTC | -0.00692
ACTAGTAT | 0.357
ATAAGTAA | 0.371
ACAGGTCG | -0.216
GAGGAGTA | -0.153
TTAATGAA | 0.393
GTAAATTA | 0.391
CTCTCATA | 0.00755
AGCTGGTA | -0.107
AAAGACGT | 0.0386
ACATATGA | 0.179
AAGCCGGA | -0.238
CAATGAGA | -0.0714
CCCGTACA | -0.0141
ACGGGGAT | -0.00987
GACCCTAC | -0.272
CATACGGC | -0.244
CTGATATA | 0.358
AAAATAAA | 0.409
ACTCCTGA | -0.0172
CAATATAA | 0.404
GCATATAA | 0.374
ATAATTTA | 0.416
CTTTAAAA | 0.287
CCTACCAG | -0.279

Sequence | PBM 8-mer E-score
AAAAGAGA | 0.103
GCATCGGA | -0.11
ATAATTCA | 0.325
CTAACTGA | 0.0161
ATAAGTAG | 0.341
CTTAATCA | 0.174
CTAAATTA | 0.336
GCGCGTAC | -0.156
TAGTTACA | 0.247
CGCGCATA | 0.113
GAATTCAA | 0.0832
AAGGTGGG | -0.155
AACTATAC | 0.227
AGAATATC | 0.195
AAGTTAAT | 0.385
CCTAAATA | 0.226
CAGTATAG | 0.0504
AAAACTTG | 0.1
AACTATTC | 0.255
AGATATTG | 0.191
AACTGTGG | -0.0417
CAATATCG | 0.18
ATCTAATA | 0.321
ATATATCA | 0.427
AAAGTATT | 0.27

Sequence | PBM 8-mer E-score
ATTAATGC | 0.341
CCAAGTTC | 0.0376
AACCTTAC | -0.0526
ATATATGG | 0.42
AACTAATG | 0.312
CTAATATC | 0.299
GCATATGA | 0.176
ACTCATCA | 0.0732
ATTACTTA | 0.334
CATAATAG | 0.318
ATGTCCTG | -0.157
CCGGCCTA | -0.174
GAAAGCGA | 0.0347
AGCGTCAT | -0.205
AACTTTCG | 0.255
TAATAACA | 0.379
CTTATATA | 0.452
CCAAACAC | 0.111
GAAGGAGA | -0.255
ATAAAAAT | 0.293
GAAAATAC | 0.134
GACAGAAC | -0.0903
AGGACGTA | -0.138
GGCGGAAC | -0.146
TATATGAA | 0.382

Sequence | PBM 8-mer E-score
AAAATTGT | 0.269
CAATTAGA | 0.202
CTTGTCGC | -0.147
CTCACCAC | -0.026
CATTTTCG | 0.126
ATGACTCA | -0.062
CCTTCAAA | -0.128
ATTTTATG | 0.234
AAGATAAT | 0.287
CCGTGCGA | -0.193
GAATTAAA | 0.385
AAATAAAA | 0.419
CGAATATC | 0.0677
TTATTAAA | 0.409
GAATCATA | 0.151
CTACCGCA | -0.134
ATGTTAAT | 0.39
ATAAGTTC | 0.368
AAATTAAG | 0.361
GTTAAAAA | 0.239
CCAGATGG | -0.281
ACAACAAT | 0.372
ACTGTAAA | 0.266
AAATACTA | 0.383
CAAATTTA | 0.22

Sequence | PBM 8-mer E-score
CAGTTGAC | 0.0902
AACCTACC | -0.156
GGCGTCCA | -0.193
GTGTTAAC | 0.219
GATAAACA | 0.278
AAATAAGA | 0.309
AGGAAGAG | -0.188
GAGATATC | 0.163
AATAATGG | 0.372
GAGAATTA | 0.23
GGACGTTA | -0.103
TAGGAAAA | 0.015
ACGTTAGC | -0.113
GCTAATTA | 0.352
GATAACTA | 0.198
GTAAGCGA | 0.0773
CTTGGCCC | -0.249
GATATTAC | 0.293
ATATTTAA | 0.462
AGATTATG | 0.189
ATATTAGC | 0.352
AATAATAT | 0.453
AGTTTAAC | 0.244
AATAAAGC | 0.292
AATTACTA | 0.323

Sequence | PBM 8-mer E-score
GGACACGA | -0.163
ATTTTCGA | 0.0907
CCGACACG | -0.209
ACTAATAT | 0.407
CTAGAGAG | -0.241
GTAAATCA | 0.189
GCGGGTTA | 0.0558
AACGGGCA | -0.142
CTTATAGA | 0.0191
ATTAATGG | 0.262
GTTATAAA | 0.345
TATATAAA | 0.47
AACTTACA | 0.33
TATTTCCA | 0.312
GATATAAC | 0.372
GAAATATA | 0.408
GGGTAACC | -0.246
GCCGACTA | -0.209
ACACGAGT | -0.0299
CTGCAGCC | -0.148
TCCTACGA | -0.0392
GTTGCATA | 0.0505
GTTATAAC | 0.434
ATTAATGA | 0.363
GTGTATTA | 0.276

Sequence | PBM 8-mer E-score
AAATATTT | 0.463
AATTGAGA | 0.0559
CATAAGTA | 0.315
CTAAGTCA | -0.101
TAATAAGA | 0.375
TCAGCCCA | -0.133
CGTTATCA | 0.111
AGATTTAA | 0.273
TATAAGGA | 0.348
AATGTTAA | 0.387
CAGTTGCG | -0.0888
CCTTAAAA | 0.0816
CAATAATC | 0.19
TAATCTAA | 0.292
TCTTATCA | 0.177
ATACAAAA | 0.304
TAGGGTAA | 0.133
AAGGAGTC | -0.047
ATTATTGC | 0.292
AGCTCCCG | -0.29
CATATTCA | 0.184
GATTTGTA | 0.205
CCTTTGAG | -0.158
AGAAAGAC | 0.00959
GCACCGCC | -0.175

Sequence | PBM 8-mer E-score
ATAACAAC | 0.228
AGGACTCG | -0.265
AGGCCATC | -0.264
AATTATGA | 0.317
GATTAAAC | 0.191
AAATAAGT | 0.38
GATCAATA | 0.152
GGAATATA | 0.329
GAGAGGCC | -0.32
GCTATATA | 0.402
CATTAGTA | 0.191
GTATATCA | 0.237
AAGTTACA | 0.264
TACTTTAA | 0.422
GAGATTAA | 0.232
AAGTACTT | 0.41
ACAGTTAA | 0.299
AGGGGGAG | -0.246
ATAGTAAT | 0.353
ACAGGCAC | -0.193
ACAGGGCT | -0.196
ATGCGTCC | -0.205
GTATTAAA | 0.313
CTATACAA | 0.202
ACACAGGC | -0.0277

Sequence | PBM 8-mer E-score
AACCTGCT | -0.0689
CCGAGCGC | -0.231
AAATATAC | 0.333
AACTTAGG | 0.182
CCAATAAA | 0.302
GTATACAC | 0.209
GATATACC | 0.178
CCATTATA | 0.302
GAAGTATA | 0.263
TCCTTCAA | -0.14
AAAAATAA | 0.403
AATAAACT | 0.293
GGTTAATA | 0.276
ACTAATTG | 0.308
CATAACTA | 0.286
GGCTTTGA | -0.0706
ACCACATC | -0.0359
ATACCCTC | -0.12
GTGGCCAA | -0.191
TGTAAAAA | 0.208
AGCCCGGA | -0.201
CAATAACC | 0.223
ATATGCCA | 0.181
GAAGCAAC | -0.0872
GGCCAGAA | -0.026

Sequence | PBM 8-mer E-score
TTCCAGAA | 0.055
GTATTAAC | 0.39
GATTATAA | 0.41
TCTAGAAA | 0.0814
GCTCGAGA | -0.152
ACCAGACG | -0.141
AACCTCCC | -0.253
CTACTAAG | -0.00927
CTAAAAAG | 0.00374
AGGCTTAC | -0.247
CTGGGATA | -0.0515
CTATTATA | 0.44
ATATATTG | 0.446
ATTTTTCC | 0.0867
TGCCGGCA | -0.0619
AGGGCCTG | -0.226
ATAATTGA | 0.338
ACTATAAA | 0.316
CGATATAG | 0.196
AGTTATAG | 0.316
CATTAAAC | 0.334
ACATTGTC | 0.116
TAAATGTA | 0.359
TATAACGA | 0.374
AGGGGCGA | -0.155

Sequence | PBM 8-mer E-score
ACGTATTG | 0.183
CTTTTCTC | -0.00236
ATAAGTTA | 0.441
CATACAAA | 0.206
TATAATAA | 0.477
GTTAAGTA | 0.203
CCATACGC | -0.202
CTGAAAAG | -0.0791
ACTGAAAG | -0.0474
AATATTGG | 0.278
AACAATAC | 0.254
GCGATTCC | -0.0999
ATTAATTG | 0.391
GCTCACAC | -0.19
GTAAATAC | 0.228
GACAAATC | -0.0221
CTATTAGC | 0.136
GAGAGTAC | -0.0129
CGCGTCCC | -0.132
CGTCCAGA | -0.16
ATGCAGAA | 0.0633
AAGACATG | 0.0346
AAAGCTGG | -0.0254
CTTTTAAC | 0.314
AAAATTAT | 0.355

Sequence | PBM 8-mer E-score
AACTCTTA | 0.21
GCATACTA | 0.186
GTGAACCA | -0.139
AAATAAAG | 0.405
TATCTACA | 0.17
AAAATATT | 0.435
AGCGTTGA | -0.0483
GGACCCCA | -0.231
CTATATAA | 0.421
AAGTACTA | 0.257
ATTTAAAC | 0.398
CACAGACG | -0.11
ACATTAAA | 0.359
AATACAAC | 0.316
GGAAATAA | 0.31
AATATATC | 0.445
AGAATAGG | -0.0847
GTTTATGA | 0.208
ACGGCAGA | -0.166
AAGTTACT | 0.339
GTAGTGCA | -0.115
ATGATATA | 0.262
GCCCGCGA | -0.31
